Assay results as given in PubChem BioAssay AID1159580 (chemical genetic matrix, 2015).
The whole screen tested about 5,500 compounds, of which about 2,000 (36%) were called active. Roughly 18% stayed inconclusive and do not appear here. No stated cut-off is given here; in the data, active means normalized growth mostly below about 0.91 (no sharp cut-off); inconclusive means no clear call, values can overlap the other calls; inactive means mostly above about 0.92. This is one part of the list.

Test: chemical genetic growth profiling, strain panel (AID 1159580);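 further: tested at 20 µM; growth read once vehicle control cultures reached saturation at 30 °C; 1 = growth at the plate median or of vehicle wells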
Conditions: growth OD

Measured: normalized growth

Cc1cc(=O)c2c(O)c(C)c(O)cc2o1
inactive: S. cerevisiae deletion strains, locus YAL021C, strain ccr4, stronger effect = lower value 1 | S. cerevisiae deletion strains, locus YAL026C, strain drs2, stronger effect = lower value 1.04 | S. cerevisiae deletion strains, locus YAL030W, strain snc1, stronger effect = lower value 1.02 | S. cerevisiae deletion strains, locus YBL061C, strain skt5, stronger effect = lower value 1.02 | S. cerevisiae deletion strains, locus YBR009C, strain hhf1, stronger effect = lower value 1.01 | S. cerevisiae deletion strains, locus YBR021W, strain FUR4, stronger effect = lower value 0.91 | S. cerevisiae deletion strains, locus YBR023C, strain chs3, stronger effect = lower value 1.03 | S. cerevisiae deletion strains, locus YBR171W, strain sec66, stronger effect = lower value 1.03 | S. cerevisiae deletion strains, locus YBR229C, strain ROT2, stronger effect = lower value 1.02 | S. cerevisiae deletion strains, locus YBR231C, strain swc5, stronger effect = lower value 1.02 | S. cerevisiae deletion strains, locus YBR279W, strain paf1, stronger effect = lower value 1.01 | S. cerevisiae deletion strains, locus YCL011C, strain gbp2, stronger effect = lower value 1.04 | S. cerevisiae deletion strains, locus YCL016C, strain dcc1, stronger effect = lower value 1.01 | S. cerevisiae deletion strains, locus YCL029C, strain bik1, stronger effect = lower value 0.975 | S. cerevisiae deletion strains, locus YCL069W, strain vba3, stronger effect = lower value 1.02 | S. cerevisiae deletion strains, locus YCR088W, strain abp1, stronger effect = lower value 1.02 | S. cerevisiae deletion strains, locus YDL005C, strain med2, stronger effect = lower value 1.02 | S. cerevisiae deletion strains, locus YDL035C, strain GPR1, stronger effect = lower value 0.978 | S. cerevisiae deletion strains, locus YDL040C, strain nat1, stronger effect = lower value 1.01 | S. cerevisiae deletion strains, locus YDL074C, strain BRE1, stronger effect = lower value 0.973 | S. cerevisiae deletion strains, locus YDL101C, strain DUN1, stronger effect = lower value 0.991 | S. cerevisiae deletion strains, locus YDL134C, strain PPH21, stronger effect = lower value 0.983 | S. cerevisiae deletion strains, locus YDL185W, strain tfp1, stronger effect = lower value 0.983 | S. cerevisiae deletion strains, locus YDL192W, strain arf1, stronger effect = lower value 0.954 | S. cerevisiae deletion strains, locus YDR001C, strain nth1, stronger effect = lower value 1.02 | S. cerevisiae deletion strains, locus YDR069C, strain doa4, stronger effect = lower value 1.02 | S. cerevisiae deletion strains, locus YDR101C, strain arx1, stronger effect = lower value 0.957 | S. cerevisiae deletion strains, locus YDR137W, strain rgp1, stronger effect = lower value 1.03 | S. cerevisiae deletion strains, locus YDR159W, strain sac3, stronger effect = lower value 1.03 | S. cerevisiae deletion strains, locus YDR162C, strain NBP2, stronger effect = lower value 0.922 | S. cerevisiae deletion strains, locus YDR195W, strain ref2 1.01 | S. cerevisiae deletion strains, locus YDR297W, strain sur2, stronger effect = lower value 1.01 | S. cerevisiae deletion strains, locus YDR318W, strain mcm21, stronger effect = lower value 0.95 | S. cerevisiae deletion strains, locus YDR334W, strain swr1, stronger effect = lower value 1.01 | S. cerevisiae deletion strains, locus YDR335W, strain msn5, stronger effect = lower value 1.04 | S. cerevisiae deletion strains, locus YDR388W, stronger effect = lower value 0.988 | S. cerevisiae deletion strains, locus YDR392W, strain spt3, stronger effect = lower value 1.04 | S. cerevisiae deletion strains, locus YDR502C, strain sam2, stronger effect = lower value 0.935 | S. cerevisiae deletion strains, locus YEL003W, strain gim4, stronger effect = lower value 1.02 | S. cerevisiae deletion strains, locus YEL037C, strain rad23, stronger effect = lower value 1.03 | S. cerevisiae deletion strains, locus YEL061C, strain CIN8 (second series), stronger effect = lower value 1.01 | S. cerevisiae deletion strains, locus YEL061C, strain CIN8, stronger effect = lower value 1 | S. cerevisiae deletion strains, locus YER015W, strain faa2, stronger effect = lower value 1.02 | S. cerevisiae deletion strains, locus YER016W, strain bim1, stronger effect = lower value 1.01 | S. cerevisiae deletion strains, locus YER110C, stronger effect = lower value 0.96 | S. cerevisiae deletion strains, locus YER111C, strain swi4, stronger effect = lower value 1.03 | S. cerevisiae deletion strains, locus YER155C, strain BEM2 (second series), stronger effect = lower value 1.04 | S. cerevisiae deletion strains, locus YER155C, strain BEM2, stronger effect = lower value 1.02 | S. cerevisiae deletion strains, locus YER167W, strain BCK2, stronger effect = lower value 1.01 | S. cerevisiae deletion strains, locus YFR010W, strain ubp6, stronger effect = lower value 1.04 | S. cerevisiae deletion strains, locus YGL078C, strain dbp3, stronger effect = lower value 0.949 | S. cerevisiae deletion strains, locus YGL086W, strain mad1, stronger effect = lower value 0.967 | S. cerevisiae deletion strains, locus YGL167C, strain pmr1, stronger effect = lower value 1.03 | S. cerevisiae deletion strains, locus YGL173C, strain kem1, stronger effect = lower value 1.02 | S. cerevisiae deletion strains, locus YGL227W, strain vid30, stronger effect = lower value 1.02 | S. cerevisiae deletion strains, locus YGL240W, strain doc1, stronger effect = lower value 1.01 | S. cerevisiae deletion strains, locus YGL248W, strain PDE1, stronger effect = lower value 0.997 | S. cerevisiae deletion strains, locus YGL253W, strain hxk2, stronger effect = lower value 1.02 | S. cerevisiae deletion strains, locus YGR078C, strain PAC10, stronger effect = lower value 0.963 | S. cerevisiae deletion strains, locus YGR135W, strain pre9, stronger effect = lower value 0.932 | S. cerevisiae deletion strains, locus YGR252W, strain gcn5, stronger effect = lower value 0.815 | S. cerevisiae deletion strains, locus YHR013C, strain ard1, stronger effect = lower value 1.07 | S. cerevisiae deletion strains, locus YHR027C, strain rpn1, stronger effect = lower value 1.03 | S. cerevisiae deletion strains, locus YHR079C, strain IRE1 (second series), stronger effect = lower value 0.978 | S. cerevisiae deletion strains, locus YHR094C, strain hxt1, stronger effect = lower value 0.984 | S. cerevisiae deletion strains, locus YHR129C, strain ARP1, stronger effect = lower value 1 | S. cerevisiae deletion strains, locus YHR142W, strain chs7, stronger effect = lower value 1.04 | S. cerevisiae deletion strains, locus YHR200W, strain rpn10, stronger effect = lower value 0.958 | S. cerevisiae deletion strains, locus YIL066C, strain RNR3, stronger effect = lower value 1.02 | S. cerevisiae deletion strains, locus YIL073C, strain SPO22, stronger effect = lower value 0.999 | S. cerevisiae deletion strains, locus YIL125W, strain kgd1, stronger effect = lower value 0.986 | S. cerevisiae deletion strains, locus YIR030C, strain dcg1, stronger effect = lower value 0.99 | S. cerevisiae deletion strains, locus YJL092W, strain hpr5, stronger effect = lower value 1.02 | S. cerevisiae deletion strains, locus YJL095W, strain BCK1 (second series), stronger effect = lower value 1.02 | S. cerevisiae deletion strains, locus YJL095W, strain BCK1, stronger effect = lower value 0.934 | S. cerevisiae deletion strains, locus YJL115W, strain asf1, stronger effect = lower value 1.03 | S. cerevisiae deletion strains, locus YJL129C, strain trk1, stronger effect = lower value 1.01 | S. cerevisiae deletion strains, locus YJL134W, strain LCB3, stronger effect = lower value 1.01 | S. cerevisiae deletion strains, locus YJL154C, strain vps35, stronger effect = lower value 1.03 | S. cerevisiae deletion strains, locus YJL164C, strain tpk1, stronger effect = lower value 1.01 | S. cerevisiae deletion strains, locus YJL166W, strain qcr8, stronger effect = lower value 1.01 | S. cerevisiae deletion strains, locus YJL168C, strain set2, stronger effect = lower value 0.994 | S. cerevisiae deletion strains, locus YJL187C, strain SWE1 (second series), stronger effect = lower value 0.971 | S. cerevisiae deletion strains, locus YJL187C, strain SWE1, stronger effect = lower value 1 | S. cerevisiae deletion strains, locus YJR043C, strain POL32, stronger effect = lower value 0.992 | S. cerevisiae deletion strains, locus YKL009W, strain mrt4, stronger effect = lower value 0.961 | S. cerevisiae deletion strains, locus YKL068W, stronger effect = lower value 1 | S. cerevisiae deletion strains, locus YKL085W, strain MDH1 (second series), stronger effect = lower value 0.996 | S. cerevisiae deletion strains, locus YKL085W, strain MDH1, stronger effect = lower value 0.996 | S. cerevisiae deletion strains, locus YKL160W, strain elf1, stronger effect = lower value 1.02 | S. cerevisiae deletion strains, locus YKR026C, strain gcn3, stronger effect = lower value 1.02 | S. cerevisiae deletion strains, locus YKR091W, strain srl3, stronger effect = lower value 1.02 | S. cerevisiae deletion strains, locus YLL001W, strain dnm1, stronger effect = lower value 1.02 | S. cerevisiae deletion strains, locus YLL026W, stronger effect = lower value 1.01 | S. cerevisiae deletion strains, locus YLL041C, strain sdh2, stronger effect = lower value 1.02 | S. cerevisiae deletion strains, locus YLR027C, strain aat2, stronger effect = lower value 1 | S. cerevisiae deletion strains, locus YLR039C, strain RIC1, stronger effect = lower value 1.1 | S. cerevisiae deletion strains, locus YLR058C, strain SHM2, stronger effect = lower value 0.978 | S. cerevisiae deletion strains, locus YLR102C, strain apc9, stronger effect = lower value 0.976 | S. cerevisiae deletion strains, locus YLR221C, strain rsa3, stronger effect = lower value 1.01 | S. cerevisiae deletion strains, locus YLR258W, strain gsy2, stronger effect = lower value 1.01 | S. cerevisiae deletion strains, locus YLR262C, strain YPT6 (second series), stronger effect = lower value 1.01 | S. cerevisiae deletion strains, locus YLR262C, strain YPT6, stronger effect = lower value 1.12 | S. cerevisiae deletion strains, locus YLR268W, strain sec22, stronger effect = lower value 0.957 | S. cerevisiae deletion strains, locus YLR320W, strain mms22, stronger effect = lower value 1.04 | S. cerevisiae deletion strains, locus YLR330W, strain CHS5, stronger effect = lower value 0.998 | S. cerevisiae deletion strains, locus YLR342W, strain FKS1, stronger effect = lower value 1.01 | S. cerevisiae deletion strains, locus YLR357W, strain rsc2, stronger effect = lower value 1.02 | S. cerevisiae deletion strains, locus YLR370C, strain arc18, stronger effect = lower value 1.04 | S. cerevisiae deletion strains, locus YLR371W, strain rom2, stronger effect = lower value 0.954 | S. cerevisiae deletion strains, locus YLR384C, strain iki3, stronger effect = lower value 1.01 | S. cerevisiae deletion strains, locus YLR418C, strain cdc73, stronger effect = lower value 0.854 | S. cerevisiae deletion strains, locus YML016C, strain PPZ1, stronger effect = lower value 1.01 | S. cerevisiae deletion strains, locus YML032C, strain rad52, stronger effect = lower value 0.929 | S. cerevisiae deletion strains, locus YML120C, strain ndi1, stronger effect = lower value 1.02 | S. cerevisiae deletion strains, locus YML124C, strain tub3, stronger effect = lower value 0.99 | S. cerevisiae deletion strains, locus YMR058W, strain fet3, stronger effect = lower value 1.03 | S. cerevisiae deletion strains, locus YMR078C, strain ctf18, stronger effect = lower value 0.983 | S. cerevisiae deletion strains, locus YMR125W, strain sto1, stronger effect = lower value 0.989 | S. cerevisiae deletion strains, locus YMR129W, stronger effect = lower value 1.02 | S. cerevisiae deletion strains, locus YMR205C, strain PFK2, stronger effect = lower value 1.01 | S. cerevisiae deletion strains, locus YMR223W, strain ubp8, stronger effect = lower value 0.963 | S. cerevisiae deletion strains, locus YMR231W, strain pep5, stronger effect = lower value 1.02 | S. cerevisiae deletion strains, locus YMR307W, strain GAS1, stronger effect = lower value 0.989 | S. cerevisiae deletion strains, locus YNL067W, strain RPL9B, stronger effect = lower value 0.971 | S. cerevisiae deletion strains, locus YNL071W, strain lat1, stronger effect = lower value 1.02 | S. cerevisiae deletion strains, locus YNL128W, strain TEP1, stronger effect = lower value 0.993 | S. cerevisiae deletion strains, locus YNL209W, strain ssb2, stronger effect = lower value 1.02 | S. cerevisiae deletion strains, locus YNL233W, strain BNI4, stronger effect = lower value 0.956 | S. cerevisiae deletion strains, locus YNL248C, strain rpa49, stronger effect = lower value 1.01 | S. cerevisiae deletion strains, locus YNL250W, strain rad50, stronger effect = lower value 0.967 | S. cerevisiae deletion strains, locus YNL271C, strain bni1, stronger effect = lower value 0.993 | S. cerevisiae deletion strains, locus YNL298W, strain CLA4, stronger effect = lower value 0.969 | S. cerevisiae deletion strains, locus YNL307C, strain MCK1, stronger effect = lower value 0.971 | S. cerevisiae deletion strains, locus YNL322C, strain KRE1 (second series), stronger effect = lower value 1.02 | S. cerevisiae deletion strains, locus YNL322C, strain KRE1, stronger effect = lower value 0.994 | S. cerevisiae deletion strains, locus YNR049C, strain mso1, stronger effect = lower value 1.01 | S. cerevisiae deletion strains, locus YNR052C, strain pop2, stronger effect = lower value 0.987 | S. cerevisiae deletion strains, locus YOL006C, strain TOP1, stronger effect = lower value 0.946 | S. cerevisiae deletion strains, locus YOL012C, strain htz1 1.07 | S. cerevisiae deletion strains, locus YOL147C, strain pex11, stronger effect = lower value 0.966 | S. cerevisiae deletion strains, locus YOR001W, strain rrp6, stronger effect = lower value 1.03 | S. cerevisiae deletion strains, locus YOR061W, strain CKA2, stronger effect = lower value 1.02 | S. cerevisiae deletion strains, locus YOR069W, strain VPS5, stronger effect = lower value 1 | S. cerevisiae deletion strains, locus YOR070C, strain gyp1, stronger effect = lower value 1.02 | S. cerevisiae deletion strains, locus YOR080W, strain dia2, stronger effect = lower value 1.02 | S. cerevisiae deletion strains, locus YOR083W, strain WHI5, stronger effect = lower value 1.01 | S. cerevisiae deletion strains, locus YOR106W, strain vam3, stronger effect = lower value 1.02 | S. cerevisiae deletion strains, locus YOR136W, strain idh2, stronger effect = lower value 0.949 | S. cerevisiae deletion strains, locus YOR144C, strain elg1, stronger effect = lower value 0.988 | S. cerevisiae deletion strains, locus YOR184W, strain ser1, stronger effect = lower value 0.986 | S. cerevisiae deletion strains, locus YOR265W, strain rbl2, stronger effect = lower value 1.01 | S. cerevisiae deletion strains, locus YOR270C, strain vph1, stronger effect = lower value 1.07 | S. cerevisiae deletion strains, locus YOR290C, strain snf2, stronger effect = lower value 1.03 | S. cerevisiae deletion strains, locus YOR316C, strain cot1, stronger effect = lower value 0.983 | S. cerevisiae deletion strains, locus YPL051W, strain arl3, stronger effect = lower value 1.02 | S. cerevisiae deletion strains, locus YPL078C, strain atp4, stronger effect = lower value 1.03 | S. cerevisiae deletion strains, locus YPL106C, strain sse1, stronger effect = lower value 1.03 | S. cerevisiae deletion strains, locus YPL240C, strain hsp82, stronger effect = lower value 1.01 | S. cerevisiae deletion strains, locus YPL241C, strain CIN2, stronger effect = lower value 0.997 | S. cerevisiae deletion strains, locus YPR119W, strain clb2, stronger effect = lower value 0.99 | S. cerevisiae deletion strains, locus YPR141C, strain kar3, stronger effect = lower value 1.01 | S. cerevisiae deletion strains, locus YPR167C, strain met16, stronger effect = lower value 0.957 | S. cerevisiae deletion strains, strain wtn01, stronger effect = lower value 0.97 | S. cerevisiae strains, strain wild type, stronger effect = lower value 1.02
active: S. cerevisiae deletion strains, locus YKR001C, strain vps1, stronger effect = lower value 0.888 | S. cerevisiae deletion strains, locus YPR163C, strain tif3, stronger effect = lower value 0.866
